# Experimental data as given in PubChem BioAssay (EPA / NIEHS).
# Active and inactive are the calls of the source. The calls were made as follows: active = hit-call score of the fitted dose curve at least 0.9, where 1 is the maximum; inactive = score below 0.9.
# Tested on: not listed separately
# Assay: ATG_NF_kB_CIS: Attagene CIS-FACTORIAL HepG2 Assay for human Nuclear Factor Kappa B (NF-kB) (AID 2282991)
# Details: HepG2 Attagene cis-factorial NF-kB reporter mRNA; actives raise or lower the signal
# How it was run: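 HepG2 cells transiently transfected with multiplexed cis-element reporter units measuring endogenous transcription factor activity; reporter mRNA read 24 h after dosing by RT-PCR, fluorescent labelling, HpaI digestion and capillary electrophoresis. Bidirectional fit against DMSO baseline.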
SMILES,outcome,AC50
CC(=O)OC(C)(C)C,inactive,–
CCC=C(C)C=O,inactive,–
CCCCCC1CCC(=O)O1 (stereo not drawn),inactive,–
CC(=O)CCc1ccc(O)cc1,inactive,–
CCCCCc1cccc(=O)o1,inactive,–
CCCCCCCCCCCCN1CCOCC1,inactive,–
CC(CO)c1ccccc1 (stereo not drawn),inactive,–
CC(C)Cc1ccc(C(C)C(=O)O)cc1 (stereo not drawn),inactive,–
Cc1cccc(O)c1,inactive,–
CC1=C(C=O)C(C)(C)CCC1,inactive,–
CCCC1CCOC(C)S1 (stereo not drawn),inactive,–
CCCCOCC(C)OCC(C)O (stereo not drawn),inactive,–
CC(C)=CC(=O)O,inactive,–
CC(C)(O)C(=O)c1ccc(OCCO)cc1,inactive,–
O=S1(=O)CC=CC1,inactive,–
O=C(O)c1cccc(Cl)n1,inactive,–
Cc1cc(N)n(-c2ccccc2)n1,inactive,–
C=CCOC(=O)/C=C\C(=O)OCC=C,–,15.8 µM (active)
CCCCOCCOCCOCCO,inactive,–
CCC(C)C1CCCCC1=O (stereo not drawn),inactive,–
Brc1cc(Br)cc(Br)c1,inactive,–

# Tested on: not listed separately
# Assay: ATG_NRF2_ARE_CIS: Attagene CIS-FACTORIAL HepG2 Assay for human Nuclear Factor Erythroid 2 Related Factor 2 (NFR2) response to Antioxidant Response Elements (ARE) (AID 2282992);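 as to AC50: reporter mRNA level measured by RT-PCR and capillary electrophoresis fluorescence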
# Details: HepG2 Attagene ARE/NRF2 reporter, transcription factor activity; actives raise or lower the signal
# How it was run: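 Transient MRTU transfection of HepG2; 24 h compound exposure; TriZol RNA, RT with oligo(dT), PCR, 6-FAM primer extension, HpaI cut, CE. Bidirectional fit vs DMSO.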
SMILES,outcome,AC50
CCC=C(C)C=O,inactive,–
C=CCCCCCCCCC(=O)OCC,–,61.7 µM (active)
CCCCCC1CCC(=O)O1 (stereo not drawn),inactive,–
CCCCCCCCCCCCCC(=O)OCC,inactive,–
CCCCCCCCCCCCN1CCOCC1,–,33.4 µM (active)
CC(=O)Oc1c(C)c(C)c2c(c1C)CC[C@@](C)(CCC[C@H](C)CCC[C@H](C)CCCC(C)C)O2,inactive,–
Cc1cccc(O)c1,inactive,–
CC1=C(C=O)C(C)(C)CCC1,inactive,–
O=C(O)C1=NN(c2ccc(S(=O)(=O)O)cc2)C(=O)C1,inactive,–
CCCC1CCOC(C)S1 (stereo not drawn),inactive,–
CC(C)=CC(=O)O,inactive,–
CCCCC/C=C\C=C\C(=O)OCC,inactive,–
C=CC(O)CCCCC (stereo not drawn),–,38 µM (active)
CCCCCCCCCC(=O)OCC,inactive,–
CC1(C)[C@H](C=C(Cl)Cl)[C@H]1C(=O)OCc1cccc(Oc2ccccc2)c1,inactive,–
O=C(O)c1cccc(Cl)n1,inactive,–
CCC(=O)OC(C)(C)C1CC=C(C)CC1 (stereo not drawn),–,127 µM (active)
CC1=CCC(C(C)C)=CC1,inactive,–
C=CCOC(=O)/C=C\C(=O)OCC=C,–,6.75 µM (active)
C=CC(C)(CCC=C(C)C)OC(=O)CC (stereo not drawn),–,68.1 µM (active)
CCCC1CCC(=O)CC1,inactive,–
CC(C)(CO)CO,inactive,–
C/C=C(\C)C(=O)OC/C=C(\C)CCC=C(C)C,–,100 µM (active)
CCCCCCCC1CCCC1=O (stereo not drawn),inactive,–

# Tested on: not listed separately
# Assay: ATG_Oct_MLP_CIS: Attagene CIS-FACTORIAL HepG2 Assay for human Octamer-Binding Transcription Factor (Oct) (AID 2282993)
# Details: HepG2 Attagene cis-factorial Oct reporter, mRNA; actives raise or lower the signal
# How it was run: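 Using HepG2 cells bearing transfected cis-reporter constructs, mRNA induction was read after 24 h by fluorescent RT-PCR and capillary electrophoresis, with DMSO defining baseline for gain- or loss-of-signal fits.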
SMILES,outcome,AC50
CC(=O)OC(C)(C)C,inactive,–
C=CCCCCCCCCC(=O)OCC,inactive,–
CCCCCCCCCCCCCC(=O)OCC,inactive,–
CC(=O)CCc1ccc(O)cc1,inactive,–
CC(=O)Oc1c(C)c(C)c2c(c1C)CC[C@@](C)(CCC[C@H](C)CCC[C@H](C)CCCC(C)C)O2,inactive,–
CC(C)Cc1ccc(C(C)C(=O)O)cc1 (stereo not drawn),inactive,–
O=C(O)C1=NN(c2ccc(S(=O)(=O)O)cc2)C(=O)C1,inactive,–
CCCC1CCOC(C)S1 (stereo not drawn),inactive,–
CCCCOCC(C)OCC(C)O (stereo not drawn),inactive,–
CCCCC/C=C\C=C\C(=O)OCC,inactive,–
C=CC(O)CCCCC (stereo not drawn),–,45.6 µM (active)
CCCCCCCCCC(=O)OCC,inactive,–
CC1(C)[C@H](C=C(Cl)Cl)[C@H]1C(=O)OCc1cccc(Oc2ccccc2)c1,inactive,–
CC(C)(O)C(=O)c1ccc(OCCO)cc1,inactive,–
O=S1(=O)CC=CC1,inactive,–
CCC(=O)OC(C)(C)C1CC=C(C)CC1 (stereo not drawn),inactive,–
Cc1cc(N)n(-c2ccccc2)n1,inactive,–
CC1=CCC(C(C)C)=CC1,inactive,–
C=CC(C)(CCC=C(C)C)OC(=O)CC (stereo not drawn),inactive,–
CCCCOCCOCCOCCO,inactive,–
CCCC1CCC(=O)CC1,inactive,–
CC(C)(CO)CO,inactive,–
CCC(C)C1CCCCC1=O (stereo not drawn),inactive,–
C/C=C(\C)C(=O)OC/C=C(\C)CCC=C(C)C,inactive,–
Brc1cc(Br)cc(Br)c1,inactive,–
CCCCCCCC1CCCC1=O (stereo not drawn),inactive,–

# Biological target: Cellular tumor antigen p53 (Homo sapiens) (UniProt P04637)
# Assay: ATG_p53_CIS: Attagene CIS-FACTORIAL HepG2 Assay for human p53 Transcription Factor (AID 2282994)
# Details: HepG2 p53 cis-element reporter, Attagene mRNA; actives raise or lower the signal
# How it was run: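 HepG2, transient MRTU transfection (cis promoter elements, endogenous TFs); 24 h dosing; RNA isolation, RT-PCR, 6-FAM primer extension, HpaI digest, CE fluorescence; bidirectional fit vs DMSO.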
# Sequence of Cellular tumor antigen p53 (Homo sapiens) (P04637 whole entry, looked up): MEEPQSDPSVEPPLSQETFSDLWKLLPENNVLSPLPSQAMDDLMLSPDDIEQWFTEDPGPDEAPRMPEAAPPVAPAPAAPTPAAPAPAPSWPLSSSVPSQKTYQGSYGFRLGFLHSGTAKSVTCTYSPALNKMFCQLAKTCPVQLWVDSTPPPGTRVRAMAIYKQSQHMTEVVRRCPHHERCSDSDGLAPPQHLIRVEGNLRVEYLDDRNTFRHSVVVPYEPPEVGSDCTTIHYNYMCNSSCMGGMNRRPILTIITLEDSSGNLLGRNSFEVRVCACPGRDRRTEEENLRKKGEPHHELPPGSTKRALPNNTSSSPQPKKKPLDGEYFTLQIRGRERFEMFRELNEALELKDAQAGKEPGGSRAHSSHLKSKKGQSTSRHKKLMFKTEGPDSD
SMILES,outcome,AC50
CC(=O)OC(C)(C)C,inactive,–
CCC=C(C)C=O,inactive,–
C=CCCCCCCCCC(=O)OCC,inactive,–
CCCCCC1CCC(=O)O1 (stereo not drawn),inactive,–
CCCCCCCCCCCCCC(=O)OCC,inactive,–
CC(=O)CCc1ccc(O)cc1,inactive,–
CCCCCc1cccc(=O)o1,inactive,–
CCCCCCCCCCCCN1CCOCC1,inactive,–
CC(CO)c1ccccc1 (stereo not drawn),inactive,–
CC(=O)Oc1c(C)c(C)c2c(c1C)CC[C@@](C)(CCC[C@H](C)CCC[C@H](C)CCCC(C)C)O2,inactive,–
CC(C)Cc1ccc(C(C)C(=O)O)cc1 (stereo not drawn),inactive,–
Cc1cccc(O)c1,inactive,–
O=C(O)C1=NN(c2ccc(S(=O)(=O)O)cc2)C(=O)C1,inactive,–
CC(C)=CC(=O)O,inactive,–
CCCCC/C=C\C=C\C(=O)OCC,–,156 µM (active)
C=CC(O)CCCCC (stereo not drawn),inactive,–

SMILES,outcome,AC50
CCCCCCCCCC(=O)OCC,inactive,–
CC1(C)[C@H](C=C(Cl)Cl)[C@H]1C(=O)OCc1cccc(Oc2ccccc2)c1,inactive,–
CC(C)(O)C(=O)c1ccc(OCCO)cc1,inactive,–
O=S1(=O)CC=CC1,inactive,–
O=C(O)c1cccc(Cl)n1,inactive,–
CCC(=O)OC(C)(C)C1CC=C(C)CC1 (stereo not drawn),inactive,–
Cc1cc(N)n(-c2ccccc2)n1,inactive,–
CC1=CCC(C(C)C)=CC1,inactive,–
C=CCOC(=O)/C=C\C(=O)OCC=C,–,156 µM (active)
C=CC(C)(CCC=C(C)C)OC(=O)CC (stereo not drawn),inactive,–
CCCCOCCOCCOCCO,inactive,–
CC(C)(CO)CO,inactive,–
CCC(C)C1CCCCC1=O (stereo not drawn),inactive,–
C/C=C(\C)C(=O)OC/C=C(\C)CCC=C(C)C,inactive,–
Brc1cc(Br)cc(Br)c1,inactive,–
CCCCCCCC1CCCC1=O (stereo not drawn),inactive,–
